Only some compounds are listed: those with a hit (about 2.3% of all), similar ones and a draw of the others.
CHRM1 antagonist: human CHRM1 antagonism; P11229; CHO-K1 hM1, Fluo-8 calcium fluorescence, ACh EC80 antagonist; inhibition, % at 3 µM; hit rate 1.3% among 360,000; AID 588852;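 active = percent inhibition above its own plate's cutoff, namely the mean of that plate's compound wells plus 3 SD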;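 note: peak over basal fluorescence ratio during 140 s after agonist addition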
Target sequence (P11229 whole entry, looked up): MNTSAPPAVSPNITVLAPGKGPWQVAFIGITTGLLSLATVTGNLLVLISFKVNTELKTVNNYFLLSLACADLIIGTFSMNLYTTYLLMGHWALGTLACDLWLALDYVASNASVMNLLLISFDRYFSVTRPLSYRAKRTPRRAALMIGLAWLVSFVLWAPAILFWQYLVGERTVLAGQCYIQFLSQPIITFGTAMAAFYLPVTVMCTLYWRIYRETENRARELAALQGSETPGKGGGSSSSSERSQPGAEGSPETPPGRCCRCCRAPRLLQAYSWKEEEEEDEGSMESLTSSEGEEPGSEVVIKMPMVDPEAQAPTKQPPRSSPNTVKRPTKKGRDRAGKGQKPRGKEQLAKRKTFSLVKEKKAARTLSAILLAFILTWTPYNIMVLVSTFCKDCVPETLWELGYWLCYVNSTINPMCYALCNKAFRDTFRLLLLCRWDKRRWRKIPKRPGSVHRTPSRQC
CHO-K1 Ca antag: nonselective inhibitor or artifact in parental CHO-K1 cells; AID 602250; hit rate 0.6% among 360,000; ATP-induced calcium, Fluo-8 fluorescence; inhibition, % at 3 µM;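 active = inhibition above a per-plate cutoff, the plate's mean sample inhibition plus 3 SD, cut at about 24% in these data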
M1 PAM parental: counter-screen for M1 PAMs: effect in parental CHO-K1 cells; ATP EC20, Fluo-8 calcium fluorescence; 0% at ATP EC20, 100% at ATP max; activation, % at 3 µM; hit rate 0.02% among 360,000;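 active = activation above the run cutoff, the mean activation of all test compounds plus 3 SD, cut at about 40% in these data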;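 note: peak over basal fluorescence ratio in a 140 s read after ATP addition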
CHRM1 PAM: potentiates human M1 receptor response to acetylcholine; P11229; CHO-K1 hM1, Fluo-8 calcium fluorescence, ACh EC20; 0% = ACh EC20, 100% = maximal ACh; activation, % at 3 µM; hit rate 0.088% among 360,000; in the data active = activation above about 19%, passing the limit was not always enough
CHRM1 agonist: agonists of human M1 muscarinic receptor; P11229; CHO-K1 hM1, Fluo-8 calcium fluorescence, agonist mode; 0% DMSO, 100% acetylcholine EC100; activation, % at 3 µM; hit rate 0.33% among 360,000; AID 588814;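 active = activation above the run's mean compound activation plus 3 SD, cut at about 16% in these data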;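 note: peak over basal fluorescence ratio within a 140 s kinetic read after compound addition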
M1 ag parental: counter-screen for M1 agonists: effect in parental CHO-K1 cells; Fluo-8 calcium fluorescence; scaled to maximal ATP response, vehicle zero; activation, % at 3 µM; hit rate 0.48% among 360,000; AID 602248; in the data active = activation above about 15%;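 note: untransfected CHO-K1 host cells lacking M1 receptor as counterscreen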
Large screens that a line does not name were inactive.

CCCCn1c(N)c(N(CC(C)C)C(=O)c2c(-c3ccccc3)noc2C)c(=O)[nH]c1=O	none
COc1ccccc1/C=C/C=NC1C(=O)N(c2ccccc2)[N+](C)=C1C (stereo unspecified)	none
CC(=O)Nc1cccc(-c2nc3ccccc3s2)c1	M1 ag parental 21
CCOC(=O)CC1C(=O)NCCN1C(=O)c1cccc(OC)c1 (stereo unspecified)	CHRM1 antagonist 28
O=C(NCc1ccco1)/C(=C/C=C\c1ccccc1)NC(=O)c1ccc(Br)o1	M1 ag parental 18
CC(=O)c1c(C)[nH]c(C(=O)COC(=O)C2CC2)c1C	none
O=c1cc2oc3cc(O)c(O)cc3c(-c3ccccc3O)c-2cc1O	CHRM1 agonist 26
O=S(=O)(c1ccc(Cl)c(Cl)c1)c1snnc1-c1ccccc1	CHRM1 antagonist 75.4
COc1ccc(CCNC(=O)CSc2nc3[nH]ncc3c(=O)n2-c2ccc(Br)cc2)cc1OC	CHRM1 agonist 25
NCCc1nnc(SCc2ccc(F)cc2)o1	none
CCOC(=O)C1CCCN(C(=S)NC2CCCC2)C1 (stereo unspecified)	CHRM1 agonist 51
COc1ccc(-c2csc(Nc3ccc(S(=O)(=O)Nc4cc(C)on4)cc3)n2)cc1C	CHRM1 antagonist 46
O=C(CCNS(=O)(=O)c1cccc(C(F)(F)F)c1)NC1CC1	none
COc1ccccc1CCC(=O)Nc1ccc2c(c1)CN(Cc1ccc(C)o1)CC2	none
COc1ccc(C(=O)NNC(=S)NC(=O)c2ccc(OC)cc2)cc1	CHRM1 agonist 23, M1 ag parental 34
COc1ccccc1NC(=O)Cn1nnc(-c2ccccc2NS(=O)(=O)c2ccccc2)n1	CHO-K1 Ca antag 28
CCOc1ccc(/C=N/NC(=O)CN2CCCCCCC2)cc1	none
c1ccc(OCc2ccc(CCCN3CCOCC3)cc2)cc1	CHRM1 antagonist 37
COc1ccc(NC(=O)C2CCN(S(=O)(=O)c3ccc(OC)c(OC)c3)CC2)c(OC)c1	CHO-K1 Ca antag 26
C=CCn1c(SCC(=O)N(C)CC(=O)Nc2ccc(C)cc2)nnc1-c1ccncc1	none
COc1ccc(CCC(=O)OCC(=O)c2ccc(C)cc2)cc1	none
Cc1sc2ncnc(N3CCN(S(=O)(=O)c4ccc(C(C)(C)C)cc4)CC3)c2c1C	none
O=S(=O)(Nc1cccc(F)c1)c1cccc2nsnc12	none
CCOC(=O)COc1ccc2c(c1)C(=O)CC(C)(c1cccnc1)O2 (stereo unspecified)	M1 ag parental 15.2
CCCC(=O)N(Cc1cc(=O)[nH]c2ccccc12)c1ccc(C)cc1	CHRM1 antagonist 57
COc1cccc(-c2cnc3c(NC(C)=O)cc(-c4ccc(S(C)(=O)=O)cc4)cn23)c1	none
CCOC(=O)c1c(NC(=O)C(C)N2CCN(C(=O)c3ccco3)CC2)sc2c1CCCC2 (stereo unspecified)	CHRM1 antagonist 37.3, CHRM1 agonist 19.8
CC1CSC(N(C(=O)c2ccc(S(C)(=O)=O)cc2)c2ccc(Cl)cc2)=N1 (stereo unspecified)	M1 ag parental 16
COC(=O)c1ccc(C2C(C(C)=O)=C(C)Nc3ncnn32)cc1 (stereo unspecified)	CHRM1 antagonist 102
COc1ccc(-n2nc(C(=O)NCC(=O)N3CCOCC3)c3ccccc3c2=O)cc1OC	none
CCOc1ccc(N2CC(C(=O)NCC(=O)Nc3ccc(F)c(F)c3F)CC2=O)cc1 (stereo unspecified)	none
O=C(CCS(=O)(=O)c1ccc(Cl)cc1)NCCN1C(=O)S/C(=C\c2ccccc2F)C1=O	none
Cc1cc(C)[n+](-c2ccc(C(C)C)cc2)c2[nH]c(=O)[nH]c(=O)c12	CHRM1 antagonist 55
C/C(=N\NC(=O)c1nonc1N)c1cccs1	none
CCOc1ccccc1CN1CCCC(C(=O)Nc2cccc(-n3cccn3)c2)C1 (stereo unspecified)	CHRM1 antagonist 71.0
O=C(Nc1ccccc1)NC1CCCCCCC1	none
CNCC/C=C1/c2ccccc2CSc2ccccc21	CHRM1 antagonist 95.0
CN(C)S(=O)(=O)c1cccc(CSCc2cccc(S(=O)(=O)N(C)C)c2)c1	CHRM1 antagonist 38, CHO-K1 Ca antag 50, M1 ag parental 18
CC(C)CN(C(=O)COC(=O)c1ccccc1NCc1ccco1)c1c(N)n(Cc2ccccc2)c(=O)[nH]c1=O	none
O=C(NCCCN1CCCC1)c1ccc2c(Cl)c3c(nc2c1)CCCC3	none
OC(CNCc1ccccc1)(c1ccccc1)c1ccccc1	M1 ag parental 15
C=CCOc1ccc(/C=C\c2nc(O)c([N+](=O)[O-])c(=O)[nH]2)cc1OC	none
CCSc1nnc(NC(=O)c2ccc(Br)s2)s1	none
COc1ccc(/C=C/C(=O)OCC(=O)NC2CCCC(C)C2C)cc1S(=O)(=O)N1CCOCC1 (stereo unspecified)	none
CCOC(=O)c1nc(Nc2cc(Cl)ccc2OC)c2ccccc2n1	none
CC(C)N(Cc1ccccc1)C(=O)CN1C(=O)NC2(CCCCCC2)C1=O	none
COc1cc(NC(=O)Nc2cccc([N+](=O)[O-])c2)cc(OC)c1	M1 ag parental 15
O=C(C[n+]1ccccc1)Nc1ccc(Oc2ccccc2)cc1	CHRM1 antagonist 90.9
CC(/C=N/NC(=O)Cn1cnc2ccccc21)=C\c1ccccc1	CHO-K1 Ca antag 27
COc1ccccc1C(CNC(=O)c1ccc(NS(=O)(=O)c2ccc3c(c2)OCCO3)cc1)N(C)C (stereo unspecified)	CHRM1 antagonist 40
CC(NC(=O)c1ccc(Cl)c(S(=O)(=O)N2CCCCCC2)c1)c1cccnc1 (stereo unspecified)	CHRM1 antagonist 37.1
CCc1ccc(NC(=S)N(CCN(C)C)C(C)c2ccncc2)cc1 (stereo unspecified)	none
O=C(CCC(=O)N1CCN(c2ccc(F)cc2)CC1)N1CCN(c2ccc(F)cc2)CC1	none
S=C1NC[C@H](Cc2ccccc2)N1CC1CCN(CCCC2CCCC2)CC1	CHRM1 antagonist 38.5
CCOc1cc(CNn2cnnc2)cc(Br)c1OCC(=O)NC1CCCCC1	CHO-K1 Ca antag 29
C#CCOCCOCCOCCNc1nc(N2CCN(C(=O)CCCCCCCCCCNC(=O)[C@H](CCCCN)n3cc(CCCC(=O)O)nn3)CC2)nc(N2CCN(C(=O)CCCCCCCCCCNC(=O)[C@@H]([C@H](C)O)n3cc(C)nn3)CC2)n1	none
CCc1c(C2(O)CCCCC2)[nH]c2ncccc12	none
COc1ccc(S(=O)(=O)NC(CC(C)C)C(=O)NC(C)c2cccs2)cc1 (stereo unspecified)	none
CC1CCCN(C(=O)COC(=O)c2cc(-c3cccs3)nn2-c2ccccc2)C1 (stereo unspecified)	CHRM1 antagonist 46.1

Screens deposited in PubChem by The Scripps Research Institute Molecular Screening Center.
